In PubChem BioAssay AID2551 (National Center for Advancing Translational Sciences (NCATS), 2010) one finds Potency and activity change, negative = inhibition data, which are given here for 106 compounds.

The campaign covered roughly 310,000 compounds. About 17,000 (5.5%) were called active. Not shown: some 11% with an inconclusive outcome. What follows is part of a selection rich in actives, with near analogues and random picks from the rest. Entries that show only a call come without a potency. Values without a mark were called inactive. Calls come from the whole dose curve; as a rule, active = well fitted inhibition curve with a large enough effect; inconclusive = small, poorly fitted or top-dose-only effect, or effect the other way; inactive = no such curve, though single readings can be large or run the other way.
Potency is the fitted concentration of half-maximal effect.

Sequence of Nuclear receptor ROR-gamma (Mus musculus) (P51450 whole entry, looked up, the tested form may be a part): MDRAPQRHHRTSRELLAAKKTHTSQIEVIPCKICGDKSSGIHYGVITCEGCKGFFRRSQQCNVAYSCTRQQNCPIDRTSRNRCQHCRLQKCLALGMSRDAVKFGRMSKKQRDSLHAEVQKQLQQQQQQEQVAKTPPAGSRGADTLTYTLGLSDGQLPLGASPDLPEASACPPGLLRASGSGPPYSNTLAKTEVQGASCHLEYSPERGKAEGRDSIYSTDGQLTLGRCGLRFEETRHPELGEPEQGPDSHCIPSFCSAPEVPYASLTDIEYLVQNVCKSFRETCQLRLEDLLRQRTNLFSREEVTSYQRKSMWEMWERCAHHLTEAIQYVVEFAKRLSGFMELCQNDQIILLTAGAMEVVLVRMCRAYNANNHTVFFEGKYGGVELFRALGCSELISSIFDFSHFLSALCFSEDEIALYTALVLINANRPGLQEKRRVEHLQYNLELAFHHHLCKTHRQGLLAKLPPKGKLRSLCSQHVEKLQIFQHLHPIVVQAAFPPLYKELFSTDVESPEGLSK

The assay has as its target Nuclear receptor ROR-gamma (Mus musculus) (UniProt P51450). Briefly: qHTS for inhibitors of ROR gamma transcriptional activity. Note: nearly all actives have a fitted effect of over 60% in size. Conditions: Drosophila S2 Gal4-RORgamma UAS-luciferase reporter, 20 h; series mostly up to 53.6 µM. The essentials:
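Luminescence from a UAS-regulated Photinus luciferase reporter in stably transfected Drosophila Schneider cells is measured; decreased signal marks ROR gamma inhibition. Fusion expression is induced by 700 uM copper sulfate for 20 hr.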
A general note: qHTS replaces the single test concentration by a dilution series.
As for `COCCNC(=O)CN(Cc1ccco1)C(=O)CCC(=O)Nc1nccs1`, the Potency result was “inactive”.

Take `Cc1cccc(NC(=O)NC2(C)CCS(=O)(=O)C2)c1` (stereo unspecified): the Potency entry was “inactive”.

With `CN(c1ccc(OCC(=O)O)cc1)S(=O)(=O)c1ccc2ccccc2c1`, the Potency result is “inactive”.

Regarding `COc1ccc(S(=O)(=O)N(CC(=O)N/N=C/c2ccc(C(=O)O)cc2)Cc2ccccc2)cc1OC`, the Potency entry is “inactive”.

On to `O=C(N/N=C/C=C/c1ccco1)c1cccs1`, for which the Potency is 5.01 µM (active).

With `CC(=O)N1CCN(c2cccc(C)c2C)CC1`, the Potency result was “inactive”.

Take `Cc1ccc(/C=N/NC(=S)NC2CCCCC2)o1`: the Potency was 0.251 µM (active).

`COC(=O)c1ccc(/C=N/NC(=O)C(=O)N2CCCCCC2)cc1`: the Potency entry is “inactive”.

Turning to `COCC(=O)N1CCCC(C(=O)c2ccc(C(F)(F)F)cc2)C1` (stereo unspecified), the Potency entry is “inactive”.

On to `Cc1ccc(-n2c(SCC(=O)NCCC3=CCCCC3)nc3n[nH]c(C)c3c2=N)cc1Cl`, for which the Potency result is “inactive”.

With `COc1cc(C(=O)OC2CCOC2=O)c([N+](=O)[O-])cc1OC` (stereo unspecified), the Potency entry is “inactive”.

On to `O=C(NCCc1c[nH]c2ccccc12)C(=O)NCC1CCCO1` (stereo unspecified), for which the Potency entry was “inactive”.

As to `CCOC(=O)[C@H]1[C@H]2COc3cc(OC)ccc3[C@@H]2N2C(=O)N(c3ccc(Br)cc3)C(=O)[C@@]12C`, the Potency entry is “inactive”.

For the compound `Cc1cc(=O)oc2c1ccc1ccccc12`, the Potency entry is “inactive”.

On to `CNC(=O)c1ccsc1NC(=O)c1ccc(S(=O)(=O)N2CCOCC2)cc1`, for which the Potency result was “inactive”.

With `CCOC(=O)CNc1nc(Cl)nc(Nc2ccc(OC)cc2OC)n1`, the Potency entry was “inactive”.

Take `O=S(=O)(Cc1cc(Cl)nc(-c2cccnc2)n1)c1ccccc1`: the Potency entry was “inactive”.

Take `CCS(=O)(=O)c1cc([N+](=O)[O-])c(Sc2ccccc2N)s1`: the Potency was 7.94 µM (active).

Regarding `Oc1ccc2ccccc2c1N=Nc1nccs1`, the Potency is 1.26 µM (active).

For `C=CCn1c(C23CC4CC(CC(C4)C2)C3)n[nH]c1=S`, the Potency is 2.82 µM (active).

Regarding `O=Cc1cn(Cc2ccccc2)nc1-c1cccnc1`, the Potency result is “inactive”.

For `O=C(Nc1cccc([N+](=O)[O-])c1)N1CCc2ccccc2C1`, the Potency result is “inactive”.

For the compound `COc1ccc(/C=C2\SC(=O)N(CCC(=O)NC3CCS(=O)(=O)C3)C2=O)cc1` (stereo unspecified), the Potency result is “inactive”.

As for `COCCCNC(=O)C1CC(=O)N(CCc2ccc(F)cc2)C1` (stereo unspecified), the Potency result was “inactive”.

`Cc1cccc(NC(=S)Nc2ccc(Cl)c(Cl)c2)c1`: the Potency is 15.8 µM (active).

For the compound `COc1ccc(/C=N/NC(=O)Cn2cc(C(F)(F)F)ccc2=O)cc1`, the Potency result was “inactive”.

On to `CCOc1ccc2[nH]c(C(=O)N/N=C/c3cccc(OC)c3OC)cc2c1`, for which the Potency entry is “inactive”.

Regarding `Cc1cccn2c(=O)c(C=O)c(Nc3ccc(S(N)(=O)=O)cc3)nc12`, the Potency result is “inactive”.

As for `COc1cc(NC(=S)NCCSc2ccc(C)cc2)cc(OC)c1`, the Potency was 7.08 µM (active).

On to `CCNC(=S)N1CCN(C(=O)c2ccco2)CC1`, for which the Potency entry was “inactive”.

On to `Cc1ccc(NC(=O)CSc2nn3c(=O)c(C)nnc3s2)cc1Cl`, for which the Potency entry was “inactive”.

On to `COc1ccc(C/C(N)=N/OC(=O)c2ccco2)cc1OC`, for which the Potency result was “inactive”.

Take `COc1ccc(C(=O)NC(=S)N2CCCCC2c2cccnc2)cc1OC` (stereo unspecified): the Potency is 0.891 µM (active).

As to `COc1cccc(/C=C2\C=C(c3ccc(C)cc3)OC2=O)c1OC(C)=O`, the Potency result was “inactive”.

Turning to `COc1ccc(/C=C/c2c(-c3cccc(C)c3)oc3ccc(-c4ccc5c(c4)OCO5)cc23)cc1`, the Potency result was “inactive”.

With `CC(C)(C)SCCNC(=O)c1cccc([N+](=O)[O-])c1`, the Potency entry was “inactive”.

Consider `Fc1ccc(COc2ccc(-c3nnco3)cc2)cc1`, for which the Potency result was “inactive”.

For `COc1ccc(-n2c(=O)[nH]c3cc(C(=O)NCCc4ccc(OC)c(OC)c4)ccc3c2=O)c(OC)c1`, the Potency result was “inactive”.

Consider `CCCSc1nc2sc3c(c2c(=O)n1-c1ccc(OC)cc1)CCN(C)C3`, for which the Potency entry is “inactive”.

As for `C/C(CC(=O)Nc1ccc(N(C)C)cc1)=N\NC(=O)c1ccccc1F`, the Potency result is “inactive”.

On to `COc1ccc(-c2cc(=O)oc3cc(OCC(=O)N(C)C4CCS(=O)(=O)C4)ccc23)cc1` (stereo unspecified), for which the Potency result was “inactive”.

For `CCSCc1nc(N)nc(NCCc2ccccc2)n1`, the Potency result was “inactive”.

Regarding `CCCCn1c(-c2cccc(C)c2)nc2cc3[nH]c(=O)c(C(C)C)nc3cc21`, the Potency entry is “inactive”.

Take `COc1ccc(-c2nn(-c3ccccc3)cc2/C=C\C(=O)Nc2ccc(C(=O)O)cc2)cc1`: the Potency entry is “inactive”.

With `Cc1cc2c(=O)n(CC(=O)NCC(=O)Nc3ccc(C(C)C)cc3)cnc2s1`, the Potency entry is “inactive”.

On to `COc1ccc(-c2cc(=O)c3c(O)cc(O[C@@H]4O[C@H](CO[C@@H]5O[C@@H](C)[C@H](O)[C@@H](O)[C@H]5O)[C@@H](O)[C@H](O)[C@H]4O)cc3o2)cc1O`, for which the Potency entry is “inactive”.

For the compound `O=C(COc1ccccc1)NCCc1nc2ccccc2[nH]1`, the Potency result was “inactive”.

For `CN1CCN(CCCCOc2cccc3ccccc23)CC1`, the Potency entry is “inactive”.

For the compound `CC1(C)Cc2c(sc(NC(=O)C(=O)N3CCOCC3)c2C#N)CO1`, the Potency entry is “inactive”.

As for `S=C(NN=C1CCN(Cc2ccccc2)CC1)NC1CCCCC1`, the Potency is 2.24 µM (active).

As to `O=C(c1cc(COc2ccc(F)c(F)c2)on1)N1CCOCC1`, the Potency result was “inactive”.

On to `CC(=O)c1cccc(NC(=O)CN2C(=O)c3cccnc3Oc3ccc(Cl)cc32)c1`, for which the Potency entry was “inactive”.

As to `Cc1cccc(C(=O)c2cccc(C)c2)c1`, the Potency result is “inactive”.

For the compound `O=C(c1cccc(F)c1)N1CCC(O)(c2cccnc2)CC1`, the Potency entry was “inactive”.

Take `CN(C(=O)CCNC(=O)Cn1ccc2ccccc2c1=O)c1ccc(Br)cc1`: the Potency result was “inactive”.

For `O=C(NNS(=O)(=O)Cc1ccccc1)c1ccc([N+](=O)[O-])cc1`, the Potency entry is “inactive”.

For `COc1ccc(CNC2CCCCC2)cc1`, the Potency result is “inactive”.

Take `Fc1ccccc1/C=C1\CCCC2=C1Nc1ncnn1C2c1ccccc1F` (stereo unspecified): the Potency is 2.82 µM (active).

As to `Cc1[nH]c2ccccc2c1/C=N\NC(=O)Cn1nnc(-c2ccccc2)n1`, the activity change, negative = inhibition is 7.95% [at 10 µM].

Consider `Cc1ccc(NS(=O)(=O)c2c(C)[nH]c(C)c2C(=O)N2CCCCC2)c(C)c1`, for which the Potency result was “inactive”.

`O=C(c1ccccc1F)N1CCN(S(=O)(=O)c2ccc(Br)cc2)CC1`: the Potency entry was “inactive”.

As to `Cc1ccc(Nc2nc(N3CCOCC3)nc(N3CCOCC3)n2)cc1Cl`, the Potency result was “inactive”.

On to `Cc1ccc(-c2c3c(=O)n(C)c(=O)n(C)c3cn2-n2cnnc2)cc1`, for which the Potency is 15.8 µM (active).

On to `COc1ccc(OCC(=O)NCCS(=O)(=O)N2CCN(c3ccc(F)cc3)CC2)cc1`, for which the Potency result is “inactive”.

Consider `O=C(c1cccc([N+](=O)[O-])c1)N1CCN(Cc2ccccc2)CC1`, for which the Potency result is “inactive”.

Regarding `CCCCCNC(=O)Cc1ccc(OC)cc1`, the Potency result was “inactive”.

Regarding `COc1cc(NS(=O)(=O)c2ccc(N/C=C(\C=O)c3nc4cc(Cl)ccc4o3)cc2)nc(OC)n1`, the Potency was 14.1 µM (active).

On to `CCn1ccnc1CN(C)C(=O)c1cc(COc2ccc(Cl)cc2OC)on1`, for which the Potency result is “inactive”.

Regarding `CCc1ccccc1N(CC(=O)NCC1CCCO1)C(=O)CCC(=O)Nc1nccs1` (stereo unspecified), the Potency result is “inactive”.

In the case of `Cc1cc(C)nc(-n2nc(C)cc2NC(=O)c2ccc(F)cc2F)n1`, the Potency was 0.178 µM (active).

As for `COC(=O)C1=C(C)N(C)C(=S)NC1c1cc(OC)ccc1OC` (stereo unspecified), the Potency was 15.8 µM (active).

On to `COc1ccc(NC(=O)C2CCC(CNC(=O)[C@@H]3Cc4ccccc4CN3)CC2)cc1` (stereo partly specified), for which the Potency result was “inactive”.

On to `COc1ccc(/C=N/NC(=O)C2CC2)c(OC)c1OC`, for which the Potency result was “inactive”.

In the case of `Cc1cc(C)n(CC(=O)Nc2ccc([N+](=O)[O-])cc2)n1`, the Potency result was “inactive”.

`CC1=NN(C(=O)CCCc2ccccc2)C(O)(C(F)(F)F)C1` (stereo unspecified): the Potency was 4.47 µM (active).

Turning to `C=CC[n+]1c(-c2ccc(C)cc2)csc1NNC(=O)Nc1ccccc1`, the Potency is 14.1 µM (active).

`NS(=O)(=O)c1ccc(NC(=S)Nc2ccc(Br)c(Cl)c2)cc1`: the Potency result was “inactive”.

Consider `COc1ccc(NC(=O)N2CCCC(C(=O)Nc3ccccc3OC)C2)cc1` (stereo unspecified), for which the Potency entry is “inactive”.

`CCn1nnnc1SCC(=O)Nc1ccc(N(C)C)cc1`: the Potency result was “inactive”.

As for `O=C(CCOc1ccccc1)NCc1ccccc1`, the activity change, negative = inhibition is 5.22% [at 0.365 µM].

On to `CCOC(=O)C1(Cc2ccccc2C)CCCN(C(=O)CN2C(=O)CSC2=O)C1` (stereo unspecified), for which the Potency entry is “inactive”.

Take `CCN(CC)S(=O)(=O)c1ccc(N2CC(C(=O)NCc3cccnc3)CC2=O)cc1` (stereo unspecified): the Potency entry was “inactive”.

Take `COc1ccccc1CN1CCNC(=O)C1CC(=O)N(C)CC1CCOCC1` (stereo unspecified): the Potency entry was “inactive”.

In the case of `COc1ccc(CN2CC(C(=O)NC3CCCCC3)CC2=O)cc1` (stereo unspecified), the Potency entry was “inactive”.

Turning to `O=C(OCc1ccc([N+](=O)[O-])cc1)C1CC(=O)N(Cc2ccccc2Cl)C1` (stereo unspecified), the Potency entry was “inactive”.

For `O=C(CSc1ccc(-c2ccccn2)nn1)Nc1ccccc1`, the Potency result is “inactive”.

As for `FC(F)(F)Oc1ccc(NC(=S)NCc2ccccc2)cc1`, the Potency is 7.08 µM (active).

For `COc1ccc(C2=Nc3cc(C)ccc3OC2)cc1`, the Potency was 10 µM (active).

For the compound `COC(=O)[C@@H]1CC(O)CN1C(=O)C12CC3CC(CC(C3)C1)C2` (stereo partly specified), the Potency entry was “inactive”.

With `C=CCNC(=O)CCCOc1cccc(C)c1`, the Potency result was “inactive”.

On to `Cc1cnc(NC(=O)c2ccccn2)s1`, for which the Potency is 0.794 µM (active).

In the case of `Cc1cc(=O)oc2c(C)c(OC(C)C(=O)NC3CCN(Cc4ccccc4)CC3)ccc12` (stereo unspecified), the Potency result was “inactive”.

In the case of `CSc1ncc(Cl)c(C(=O)Nc2cc(C)ccc2C)n1`, the Potency entry was “inactive”.

Take `Cc1ccc(S(=O)(=O)N(CC(=O)Nc2cccnc2)c2ccc(Br)cc2)cc1`: the Potency result was “inactive”.

`O=C(NCc1ccccc1Cl)C1CCN(c2ncnc3c2nc2n3CCCCC2)CC1`: the Potency entry was “inactive”.

As to `O=C(NCc1ccccc1)C(c1ccccc1)N(C(=O)c1csnn1)c1ccc(F)cc1` (stereo unspecified), the Potency result is “inactive”.

For `CN(C)C(=O)Cn1c(=O)n(S(=O)(=O)c2ccccc2)c2ccccc21`, the Potency result is “inactive”.

In the case of `N#C/C(C(=O)N1CCOCC1)=C1/SC(Cc2ccc(F)cc2)C(=O)N1c1ccccc1` (stereo unspecified), the Potency entry is “inactive”.

For `COc1ccc(/C=N/Nc2nc(-c3ccc(C)cc3)c(C#N)c(=O)[nH]2)cc1`, the activity change, negative = inhibition is 20.4% [at 1.91 µM].

On to `COc1ccc(-c2nc(CS(=O)(=O)CC(=O)NCc3cccc(Br)c3)c(C)o2)cc1`, for which the Potency result is “inactive”.

As to `Cc1c2c(nc3ccccc13)-c1cccc(=O)n1C2`, the Potency is 8.91 µM (active).

For `CCOc1ccccc1-c1cc(C(=O)N2CCOCC2)c2ccccc2n1`, the Potency result is “inactive”.

As for `C/C(=N\NC(=O)Cc1ccc(Br)cc1)c1cccnc1`, the Potency result is “inactive”.

On to `O=C(/C=C/c1ccccc1)c1ccccc1O`, for which the Potency entry is “inactive”.

Turning to `CN(CCO)S(=O)(=O)c1ccc2c(c1)C(=O)c1cc(S(=O)(=O)N(C)CCO)ccc1-2`, the Potency result is “inactive”.

Take `Cc1cc(C(=O)N/N=C/c2ccc(O)c([N+](=O)[O-])c2)c(C)n1-c1ccc(F)cc1`: the Potency result is “inactive”.
